Screens as filed in PubChem.
GLD-1 TGE inh: GLD-1/TGE RNA complex disruptors, primary screen, biochemical, fluorescence polarization; purified GLD-1 + fluorescein TGE RNA; inhibition, % at 5.96 µM; hit rate 0.44% among 320,000; AID 2280, 2010;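 active means percent inhibition above a per-plate cutoff, the plate mean of test compounds plus 3 SD, cut at about 30% in these data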;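 further: 0% = DMSO wells with GLD-1 and probe and 100% = wells lacking GLD-1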
Target sequence (Q17339 whole entry, looked up): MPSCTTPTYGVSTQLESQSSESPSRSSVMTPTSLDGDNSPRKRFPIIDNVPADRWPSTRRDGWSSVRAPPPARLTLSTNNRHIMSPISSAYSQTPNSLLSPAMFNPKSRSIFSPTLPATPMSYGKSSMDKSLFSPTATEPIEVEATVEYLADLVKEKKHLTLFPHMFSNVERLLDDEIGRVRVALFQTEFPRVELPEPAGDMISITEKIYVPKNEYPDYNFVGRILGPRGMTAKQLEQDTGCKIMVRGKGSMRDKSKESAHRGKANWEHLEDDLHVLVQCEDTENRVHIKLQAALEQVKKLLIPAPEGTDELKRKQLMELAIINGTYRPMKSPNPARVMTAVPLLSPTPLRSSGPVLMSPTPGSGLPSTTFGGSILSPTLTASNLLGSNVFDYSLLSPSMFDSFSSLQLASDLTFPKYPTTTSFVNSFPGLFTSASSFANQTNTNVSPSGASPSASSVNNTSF
Bcl-xL primary: inhibitors of human Bcl-xL, primary screen, biochemical, fluorescence polarization, HTS; hit rate 0.7% among 320,000; AID 2129, 2009; GST-Bcl-xL / FITC-Bim BH3 peptide fluorescence polarization; inhibition, % at 10.9 µM; Bcl-2-like protein 1 (Homo sapiens), Q07817;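 active means inhibition above the mean of all tested compounds plus 3 SD, cutoff set per campaign, cut at about 30% in these data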;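 further: 0% = DMSO wells and 100% = unlabeled Bim-BH3 peptide competitor; inhibitors lower millipolarization by displacing the labeled peptide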
Mcl1-Bid inh: Mcl-1/Bid binding inhibitors, primary screen, biochemical, TR-FRET, 1536-well | Induced myeloid leukemia cell differentiation protein Mcl-1 (Homo sapiens), Q07820 | TR-FRET Mcl-1/Bid-Dy647 peptide binding | inhibition, % at 21.7 µM | hit rate 0.97% among 220,000 | AID 1021, 2008;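 active means compounds that cut the binding signal by more than half at the single screening dose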;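 further: His-tagged Mcl-1 with europium anti-His antibody binding Bid BH3 peptide; 0% = Mcl-1 plus peptide wells and 100% = peptide-only wells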
MCL1-BIM inh: inhibitors of MCL1 binding to BIM-BH3, primary screen, biochemical, fluorescence polarization; GST-MCL1 / FITC-Bim-BH3 fluorescence polarization; Induced myeloid leukemia cell differentiation protein Mcl-1 (Homo sapiens), Q07820; hit rate 0.68% among 320,000; inhibition, % at 10.9 µM;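 active means inhibition above the mean inhibition of all tested compounds plus 3 SD, set per campaign, cut at about 40% in these data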;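 further: 0% = DMSO wells and 100% = unlabeled Bim-BH3 peptide control; higher means more loss of mP so more displacement of Bim peptide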
Mcl1 Noxa PPI: Mcl-1/Noxa binding inhibitors, primary screen, biochemical, TR-FRET, 1536-well. Induced myeloid leukemia cell differentiation protein Mcl-1 (Homo sapiens), Q07820. TR-FRET Mcl-1/Noxa peptide binding, 2 h. inhibition, % at 21.7 µM. hit rate 1.5% among 220,000;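 active means compounds that cut the protein-peptide binding signal by more than 50% relative to plate controls in a single-dose test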;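 further: His-tagged Mcl-1 with rhodamine Noxa BH3 peptide and terbium anti-His antibody; 0% = Mcl-1 plus Noxa peptide wells and 100% = peptide-only wells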
Mcl-1 Bim block: inhibitors of Bim peptide binding to Mcl-1, primary screen, biochemical, bead-based flow cytometry, multiplex; Bim peptide-Mcl-1 binding; inhibition, % at 10 µM; hit rate 0.1% among 190,000; AID 1009, 2008; in the data active means inhibition above about 40%;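 further: 0% = no compound tracer wells and 100% = peptide blocker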
* marks the source's active call; other numbers are inactive results; . = no result shown. In the library only some 2.3% were active in any assay of this set; here they are far more common.

SMILES	GLD-1 TGE inh	Bcl-xL primary	Mcl1-Bid inh	MCL1-BIM inh	Mcl1 Noxa PPI	Mcl-1 Bim block
COc1ccc(CCN2C(=O)CC(NC34CC5CC(CC(C5)C3)C4)C2=O)cc1OC (stereo not drawn)	4	6	-3	7	-7	3
CN(C)c1ccc(NC(=O)c2ccc([N+](=O)[O-])cc2Cl)cc1	-2	5	-19	6	74*	-4
COCCNC(=O)C1CC(c2ccc(C(F)(F)F)cc2)=NO1 (stereo not drawn)	2	9	.	11	.	.
CSc1ccc(CN2CCC(C(=O)NCc3ccc(C)cc3)CC2)cc1	2	3	50*	-7	29	0
CCCCn1c(=NC(=O)c2cccnc2)c(C#N)cc2c(=O)n3cccc(C)c3nc21	12	46*	-28	48*	13	-6
O=C(O)c1ccccc1C(=O)NC1CCCc2ccccc21 (stereo not drawn)	6	5	.	-2	.	.
COc1ccccc1N1CCN(C(=O)Cn2nc3n(C)c4ccccc4n3c(=O)c2=O)CC1	31*	2	0	16	2	-1
Cc1ccccc1C(=O)NNC(=O)CCCCC(=O)NNC(=O)c1ccccc1C	4	0	.	9	.	.
Cn1c(SCC(=O)NNC(=O)c2ccccc2)nnc1C1CC1	2	8	.	8	.	.
COc1ccc(CCNc2nc(-c3cccnc3)cs2)cc1OC	6	5	90*	4	11	-5
CC1(C)CC(=O)C=C(NNC(=O)c2cccnc2)C1	81*	19	-36	17	-13	.
COC(=O)c1ccc(OC(=O)CCN2C(=O)C3C4c5ccccc5C(c5ccccc54)C3C2=O)cc1 (stereo not drawn)	8	4	52*	1	10	-10
Cc1ccc(-c2nnc(N3CC(C)OC(C)C3)c3ccccc23)cc1 (stereo not drawn)	-5	-2	91*	-1	3	-3
CC1CCc2c(sc(NC(=O)CCC(=O)O)c2C(=O)NC2CC2)C1 (stereo not drawn)	-2	10	.	10	.	.
Cc1cc(C)c(S(=O)(=O)N2CCCC(C(=O)NCc3ccncc3)C2)c(C)c1 (stereo not drawn)	8	2	.	7	.	.
COc1ccc(C(=O)N=c2c(C#N)cc3c(=O)n4cccc(C)c4nc3n2Cc2ccco2)cc1	.	.	20	.	77*	-3
O=C(NC1CCC(O)CC1)c1cc(-c2ccco2)nc2ccccc12 (stereo not drawn)	13	15	-43	39	55*	0
Cc1ccc(S(=O)(=O)N2CCOCC2)cc1C(=O)NCCc1ccc(Cl)cc1	0	.	.	.	.	.
CN(C(=O)COC(=O)CCc1c[nH]c2ccccc12)c1ccccc1	1	0	.	-2	.	.
COc1ccccc1NC(=O)CCC(=O)OCC(=O)c1ccc(C)c([N+](=O)[O-])c1	2	0	.	10	.	.
COc1cc(CN2CCC(Oc3cc(C(=O)NC4CC4)ccc3OC)CC2)cc(OC)c1	-3	5	.	-4	.	.
Cc1ccc(Cl)c(OCCCCN(C)Cc2ccccc2)c1	2	6	52*	-3	16	-4
CC(C)(C)NC(=O)C1CCN(S(=O)(=O)c2cccc(C(F)(F)F)c2)CC1	4	4	1	5	8	1
CCOC(=O)c1c(C)oc2c1c(CN1CCN(C(=O)OCC)CC1)c(O)c1ccccc12	-2	14	62*	22	98*	-8
O=S(=O)(NCc1cccs1)c1ccccc1Cl	-2	2	.	3	.	.
SMILES	GLD-1 TGE inh	Bcl-xL primary	Mcl1-Bid inh	MCL1-BIM inh	Mcl1 Noxa PPI	Mcl-1 Bim block
C#CCn1cc(/C=N/Nc2nc3ccccc3[nH]2)c2ccccc21	2	0	-43	4	39	-5
CN1CCc2c(sc(NC(=O)c3ccco3)c2C(N)=O)C1	-12	8	.	2	.	.
CC1c2cccn2CCN1S(=O)(=O)c1ccc(F)cc1 (stereo not drawn)	1	8	.	2	.	.
COc1ccc2cc3c(N)nn(C(=O)c4ccc(Cl)c([N+](=O)[O-])c4)c3nc2c1	-5	0	54*	15	17	8
CC(Sc1ccc(Cl)cc1)C(=O)Nc1ccccc1-c1ccccc1 (stereo not drawn)	4	-1	3	3	71*	-2
CCOC(=O)CCCNC(=O)CCNC(=O)c1ccc(OCC)cc1	-4	3	-12	9	66*	-1
C/C=C\C(=O)Nc1cccc(C2=NOC3(C2)C[C@@H](C(N)=O)N(C(=O)c2ccccc2)C3)c1 (stereo partly drawn)	-1	-1	-11	-4	-9	.
O=C(CN1C(=O)/C(=C/c2cccc(Br)c2)SC1=S)NC1=NCCS1	-4	4	0	1	55*	-4
COc1ccccc1N1CCN(/N=C/c2cccc(O)c2)CC1	-15	1	-50	6	3	-1
Cc1ccc(C)c(NC(=O)CSc2nnc(-c3ccco3)o2)c1	-1	7	2	-2	2	0
O=C(O)c1ccc(N2CCCCCC2)c(N2C(=O)c3ccccc3C2=O)c1	4	7	2	2	17	-8
N=C1S/C(=C\c2ccc(-c3ccccc3C(=O)O)o2)C(=O)N1c1ccc2c(c1)OCO2	.	.	0	.	60*	3
Cc1c(C(=O)NCC2CCCO2)oc2ccc(Br)cc12 (stereo not drawn)	-8	-2	.	-2	.	.
Cc1cc(C(=O)COC(=O)CCc2nc3ccccc3s2)c(C)n1C	5	-5	-44	-4	59*	0
Nc1ccc(-c2ccc(N)c([N+](=O)[O-])c2)cc1[N+](=O)[O-]	-1	3	15	10	51*	2
Cc1ccc(C)n1-c1ccc(-c2ccnc(N)n2)cc1	.	.	-62	.	29	3
Cc1ccc(C(=O)Nc2ccc(N3CCCC3)cc2)c(C)c1	1	1	-32	6	75*	-1
COC(=O)CCCC1=CC2=CC(=O)C(C)(O)C(=O)C2=CO1 (stereo not drawn)	24	23	.	30	.	.
c1ccc(C2Nc3ccccc3C3OCCCC23)cc1 (stereo not drawn)	5	7	.	10	.	.
Oc1cc2c(cc1C(c1ccc(Br)cc1)N1CCCC1)OCO2 (stereo not drawn)	.	.	90*	.	82*	4
